This passage reports Potency results from PubChem BioAssay (NCATS).

Results filed as inconclusive are left out. Active and inactive are the calls of the source. Unless noted, calls come from the whole dose curve; as a rule, active = well fitted curve in the direction sought with a large enough effect; inconclusive = small, poorly fitted or top-dose-only effect, or another doubt; inactive = no such curve, though single readings can be large; an effect the other way counts as inactive or inconclusive.

Experiment [1] in a line: qHTS for Inhibitors of the Functional Ribonucleoprotein Complex (vRNP) of Lymphocytic Choriomeningitis Arenaviruses (LCMV): Viability assay - alamar blue signal for LCMV Primary Screen (AID 1347085; calls by dose curve; tested in HEK293 reporter line; note: nearly all actives have a fitted effect of over 80% in size; note: potency is the fitted concentration of half-maximal effect). On the technique in general: qHTS replaces the single test concentration by a dilution series.
Experiment [2] has as its target Nucleoprotein (Lymphocytic choriomeningitis virus (strain Armstrong)) (UniProt P09992). Briefly: qHTS for Inhibitors of the Functional Ribonucleoprotein Complex (vRNP) of Lymphocytic Choriomeningitis Arenaviruses (LCMV): LCMV Primary Screen - GLuc reporter signal (AID 1347086; calls by dose curve; note: nearly all actives have a fitted effect of over 70% in size; note: potency is the fitted concentration of half-maximal effect).
Experiment [3] in a line: qHTS of pediatric cancer cell lines to identify multiple opportunities for drug repurposing: Primary screen for TC32 cells (AID 1347089). Note: nearly all actives have a fitted effect of over 60% in size. The procedure, abridged: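 TC32 cells, 500-1,000/well in growth medium, compound-treated 48 h at 37 °C; viability from CellTiter-Glo luminescence. Primary screen: MIPE 11-point (0.78 nM–46 µM final), NPC 8-point (0.59 nM–46 µM final); confirmatory at 11-point dilutions.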

Experiment [4] in a line: qHTS of pediatric cancer cell lines to identify multiple opportunities for drug repurposing: Primary screen for DAOY cells (AID 1347090). Note: series mostly up to about 46 µM; nearly all actives have a fitted effect of over 55% in size. The procedure, abridged: (§1)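 Viability measured as metabolically active cells via CellTiter-Glo luminescence following 48 hours of compound exposure, 11-point dilutions in confirmatory testing. 500-1,000 cells/well plated 5 hours before dosing; controls were DMSO and 2.3 µM bortezomib.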

Experiment [5] can be described thus: qHTS of pediatric cancer cell lines to identify multiple opportunities for drug repurposing: Primary screen for SJ-GBM2 cells (AID 1347091). The procedure, abridged:
as §1

Experiment [6] in a line: qHTS of pediatric cancer cell lines to identify multiple opportunities for drug repurposing: Primary screen for A673 cells (AID 1347092). Note: nearly all actives have a fitted effect of over 45% in size. The procedure, abridged: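 A673 cells (500-1,000 cells/well) were treated 48 hours at 37 degrees C with compounds at 11-point (0.78 nM to 46 µM) or 8-point (0.59 nM to 46 µM) dilutions. Viability read by CellTiter-Glo luminescence; concentration-response curves fitted.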

Experiment [7] in a line: qHTS of pediatric cancer cell lines to identify multiple opportunities for drug repurposing: Primary screen for SK-N-MC cells (AID 1347093). Note: potency is the fitted concentration of half-maximal effect. The procedure, abridged: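 Metabolically active cells were quantified by ATP-dependent luminescence (CellTiter-Glo, 15 min at room temperature) following 48 h treatment. Cells had been plated at 500-1,000 per well and settled for 5 h beforehand.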

A short description of experiment [8]: qHTS of pediatric cancer cell lines to identify multiple opportunities for drug repurposing: Primary screen for BT-37 cells (AID 1347094). Note: series mostly up to about 57 µM. The procedure, abridged: (§2)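 Phenotypic viability qHTS, 48 h compound exposure, CellTiter-Glo luminescence read-out; multi-concentration dosing so that potency and efficacy derive directly from the primary screen's curves.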

A short description of experiment [9]: qHTS of pediatric cancer cell lines to identify multiple opportunities for drug repurposing: Primary screen for NB-EBc1 cells (AID 1347095). In outline:
as §2

The nature of experiment [10]: qHTS of pediatric cancer cell lines to identify multiple opportunities for drug repurposing: Primary screen for U-2 OS cells (AID 1347096). Note: nearly all actives have a fitted effect of over 50% in size. In outline: (§3)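 Viability after 48 h compound treatment at 37C, 500-1,000 cells/well, read as ATP luminescence with CellTiter-Glo. Primary screens used 11-point (MIPE, 0.78 nM-46 µM) or 8-point (NPC, 0.59 nM-46 µM) final concentrations; follow-up screens used 11-point dilutions.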

A short description of experiment [11]: qHTS of pediatric cancer cell lines to identify multiple opportunities for drug repurposing: Primary screen for Saos-2 cells (AID 1347097). Note: nearly all actives have a fitted effect of over 40% in size. The procedure, abridged:
as §2

Experiment [12] is described as follows: qHTS of pediatric cancer cell lines to identify multiple opportunities for drug repurposing: Primary screen for SK-N-SH cells (AID 1347098).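 Note: DMSO served as neutral control and bortezomib at 2.3 µM as positive control; nearly all actives have a fitted effect of over 65% in size.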 In outline:
(§4)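 Cells (500-1,000/well) rested 5 h, then received compounds for 48 h; metabolically active cells were measured by CellTiter-Glo luminescence. Final concentrations spanned up to 46 µM (MIPE, 11-point) or 0.59 nM-46 µM (NPC, 8-point) in primary screens, 11-point in follow-ups.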

Experiment [13] in a line: qHTS of pediatric cancer cell lines to identify multiple opportunities for drug repurposing: Primary screen for NB1643 cells (AID 1347099). Note: nearly all actives have a fitted effect of over 50% in size. Note: potency is the fitted concentration of half-maximal effect. In outline:
as §2

The nature of experiment [14]: qHTS of pediatric cancer cell lines to identify multiple opportunities for drug repurposing: Primary screen for LAN-5 cells (AID 1347100). In outline: as §3
Experiment [15] can be described thus: qHTS of pediatric cancer cell lines to identify multiple opportunities for drug repurposing: Primary screen for BT-12 cells (AID 1347101). Note: nearly all actives have a fitted effect of over 25% in size. The procedure, abridged:
as §4

The nature of experiment [16]: qHTS of pediatric cancer cell lines to identify multiple opportunities for drug repurposing: Primary screen for Rh18 cells (AID 1347102). Note: nearly all actives have a fitted effect of over 65% in size. In outline:
as §3

A short description of experiment [17]: qHTS of pediatric cancer cell lines to identify multiple opportunities for drug repurposing: Primary screen for OHS-50 cells (AID 1347103). Note: nearly all actives have a fitted effect of over 40% in size. In outline:
as §4

A short description of experiment [18]: qHTS of pediatric cancer cell lines to identify multiple opportunities for drug repurposing: Primary screen for RD cells (AID 1347104). Note: nearly all actives have a fitted effect of over 55% in size. In outline:
as §2

A short description of experiment [19]: qHTS of pediatric cancer cell lines to identify multiple opportunities for drug repurposing: Primary screen for MG 63 (6-TG R) cells (AID 1347105). Note: nearly all actives have a fitted effect of over 50% in size. The procedure, abridged:
as §2

A short description of experiment [20]: qHTS of pediatric cancer cell lines to identify multiple opportunities for drug repurposing: Primary screen for control Hh wild type fibroblast cells (AID 1347106).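 Note: series mostly up to about 46 µM; a drop in luminescence marks cytotoxicity and a rise apparent proliferation; nearly all actives have a fitted effect of over 55% in size.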 The procedure, abridged: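 Cells (500-1,000/well) in growth media were settled 5 h at 37 degrees C, then given compounds for 48 h. Viability was read as CellTiter-Glo luminescence. Primary runs used MIPE at 11 points (0.78 nM-46 µM) and NPC at 8 points (0.59 nM-46 µM); follow-ups used 11 points.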

Chain of Nucleoprotein (Lymphocytic choriomeningitis virus (strain Armstrong)) (P09992 whole entry, looked up): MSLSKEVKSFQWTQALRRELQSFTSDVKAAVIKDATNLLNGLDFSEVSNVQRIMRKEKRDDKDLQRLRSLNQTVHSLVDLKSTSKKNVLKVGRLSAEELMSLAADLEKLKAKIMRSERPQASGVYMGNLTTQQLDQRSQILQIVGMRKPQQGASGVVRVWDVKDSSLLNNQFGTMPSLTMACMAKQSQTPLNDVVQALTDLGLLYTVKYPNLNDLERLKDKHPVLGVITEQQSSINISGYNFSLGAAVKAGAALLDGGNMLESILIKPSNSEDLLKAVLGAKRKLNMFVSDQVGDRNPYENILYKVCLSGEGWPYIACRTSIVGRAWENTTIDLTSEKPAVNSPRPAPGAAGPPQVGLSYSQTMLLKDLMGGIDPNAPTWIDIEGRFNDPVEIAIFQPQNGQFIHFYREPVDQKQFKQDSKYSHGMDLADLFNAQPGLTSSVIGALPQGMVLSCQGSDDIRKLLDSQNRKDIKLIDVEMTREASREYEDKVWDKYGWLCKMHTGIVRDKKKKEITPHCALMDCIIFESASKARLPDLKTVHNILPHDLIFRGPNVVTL

Turning to `C=CC(=O)NCNC(=O)C=C`, the Potency result in experiment [1], in experiment [2], in [3], in [4], in experiment [5] and in [6] was “inactive” throughout. Also, the Potency entry in experiment [7], in [8], in experiment [9], in experiment [10], in [11] and in experiment [12] was “inactive” throughout. Moreover, the Potency result in experiment [13], in [14], in experiment [15], in experiment [16], in experiment [17] and in experiment [18] was “inactive” throughout. In addition, the Potency entry in [19] and in [20] was “inactive” in each case.

Turning to `CN(C)CCN(C)C(=O)c1ccc(NC(=O)Nc2ccc(-c3nc(N4CCOCC4)c4ccn(CC(F)(F)F)c4n3)cc2)cc1`, the Potency in [1] is 43.2 nM (active); in experiment [2], 76.9 nM (active).

Turning to `Cc1ccccc1N=Nc1ccc(N=Nc2c(O)ccc3ccccc23)c(C)c1`, the Potency entry in experiment [1] and in experiment [2] was “inactive” in each case.

`N#CC[C@H](C1CCCC1)n1cc(-c2ncnc3[nH]ccc23)cn1`: the Potency result in experiment [1] and in experiment [2] was “inactive” each time.

In the case of `CCOC(=O)C(C)Oc1cccc2c(=O)n(CC(=O)Nc3ccc4c(c3)OCCO4)ccc12` (centres undefined), the Potency entry in experiment [1] and in experiment [2] was “inactive” in each case.

In the case of `C1CCC(NC2CCCCC2)CC1`, the Potency entry in [1], in experiment [2], in experiment [3], in experiment [4], in experiment [5] and in [6] was “inactive” throughout. For the same compound, the Potency entry in experiment [7], in experiment [8], in [9], in [10], in [11] and in experiment [12] was “inactive” each time. The Potency result in experiment [13], in [14], in experiment [15], in experiment [16], in [17] and in experiment [18] was “inactive” each time. Besides, the Potency entry in [19] and in experiment [20] was “inactive” in each case.

Take `COc1cc(C(O)CN)ccc1O` (centres undefined): the Potency entry in experiment [1] and in [2] was “inactive” in each case.

Turning to `CS(=O)(=O)Nc1ccc([N+](=O)[O-])cc1Oc1ccccc1`, the Potency result in experiment [1] and in experiment [2] was “inactive” each time.

`CN1C(=O)CC[C@H]1c1cccnc1`: the Potency result in [1] and in experiment [2] was “inactive” throughout.

Turning to `CCCOC(=O)c1ccc(O)cc1`, the Potency result in [1] and in experiment [2] was “inactive” each time.

For the compound `C[N+](C)(C)CC(=O)O`, the Potency result in [1] and in experiment [2] was “inactive” throughout.

Take `CCCCCCCCCCCCCC(=O)OC(C)C`: the Potency result in experiment [1] and in experiment [2] was “inactive” in each case.

As for `COc1cccc2c1[C@]13CCN(CC4CC4)[C@H](C2)[C@]1(OC)CCC(=O)C3`, the Potency entry in experiment [1], in experiment [2], in experiment [3], in experiment [4], in experiment [5] and in experiment [6] was “inactive” throughout. The Potency result in experiment [7], in experiment [8], in experiment [9], in experiment [10], in experiment [11] and in [12] was “inactive” in each case. Also, the Potency entry in experiment [13], in experiment [14], in experiment [15], in experiment [16], in experiment [17] and in experiment [19] was “inactive” each time. In experiment [20], the Potency entry was “inactive”.

As to `Cc1nccc2c1[nH]c1ccccc12`, the Potency result in experiment [1] and in experiment [2] was “inactive” throughout.

In the case of `Oc1ccc2c3c1O[C@H]1c4[nH]c5c(c4C[C@@]4(O)[C@@H](C2)N(CC2CC2)CC[C@]314)C[C@@]1(O)[C@H]2Cc3ccc(O)c4c3[C@@]1(CCN2CC1CC1)[C@H]5O4`, the Potency entry in experiment [1], in experiment [2], in experiment [3], in experiment [4], in experiment [5] and in experiment [6] was “inactive” throughout. The Potency result in experiment [7], in experiment [8], in experiment [9], in experiment [10], in experiment [11] and in experiment [12] was “inactive” in each case. The Potency entry in experiment [13], in [14], in [15], in experiment [16], in [17] and in [19] was “inactive” throughout. The Potency entry in experiment [20] is “inactive”.

In the case of `Cc1cccc(C)c1NC(=O)c1ccc(N)cc1`, the Potency result in [1] and in experiment [2] was “inactive” each time.

Turning to `COc1ccc(C2=N[C@H](c3ccc(Cl)cc3)[C@H](c3ccc(Cl)cc3)N2C(=O)N2CCNC(=O)C2)c(OC(C)C)c1`, the Potency result in experiment [1] and in [2] was “inactive” each time.

On to `O=C(O)CNC(=O)CNC(=O)CNC(=O)CSC(=O)c1ccccc1`, for which the Potency result in experiment [1] and in experiment [2] was “inactive” throughout.

On to `CCNC(=O)c1noc(-c2cc(C(C)C)c(O)cc2O)c1-c1ccc(CN2CCOCC2)cc1`, for which the Potency was 544 nM (active) in [1] and 306 nM (active) in [2].

For the compound `CCOC(=O)c1cncn1[C@H](C)c1ccccc1`, the Potency result in [1], in [2], in experiment [3], in experiment [4], in experiment [5] and in [6] was “inactive” in each case. Moreover, the Potency entry in experiment [7], in [8], in experiment [9], in experiment [10], in experiment [11] and in [12] was “inactive” in each case. In addition, the Potency entry in [13], in experiment [14], in experiment [15], in [16], in experiment [17] and in experiment [18] was “inactive” throughout. Also, the Potency result in experiment [19] and in experiment [20] was “inactive” throughout.

As for `CS(=O)(=O)c1ccc(C(=O)C2C(=O)CCCC2=O)c([N+](=O)[O-])c1`, the Potency result in experiment [1], in experiment [2], in [3], in experiment [4], in experiment [5] and in [6] was “inactive” in each case. Further, the Potency entry in experiment [8], in experiment [9], in [10], in [11], in experiment [12] and in experiment [14] was “inactive” each time. Besides, the Potency result in experiment [15], in [16], in [17], in [19] and in experiment [20] was “inactive” each time. Also, the Potency in experiment [7] and in [13] was 1 nM (active) each time.

For `Cc1ccc(S(=O)(=O)Nc2cc(Cl)ccc2C(=O)Nc2nc(-c3ccccc3)cs2)cc1`, the Potency result in [1] and in experiment [2] was “inactive” each time.

As for `c1ccc(-c2nn3c(c2-c2ccnc4cc(OCCN5CCOCC5)ccc24)CCC3)nc1`, the Potency entry in experiment [1] and in [2] was “inactive” throughout.

As for `O=C(O)C(Cl)Cl`, the Potency entry in experiment [1], in experiment [2], in experiment [3], in experiment [4], in experiment [5] and in experiment [6] was “inactive” throughout. Moreover, the Potency result in experiment [7], in experiment [8], in [9], in experiment [10], in [11] and in experiment [12] was “inactive” throughout. Moreover, the Potency result in experiment [13], in experiment [14], in [15], in [16], in experiment [17] and in [18] was “inactive” each time. Besides, the Potency entry in [19] and in experiment [20] was “inactive” in each case.

In the case of `O=[N+]([O-])c1cccc(S(=O)(=O)NCCNS(=O)(=O)c2cccc([N+](=O)[O-])c2)c1`, the Potency result in experiment [1] and in experiment [2] was “inactive” throughout.

Regarding `N[C@H]1C(O)O[C@H](CO)[C@@H](O)[C@@H]1O` (some centres undefined), the Potency entry in experiment [1] and in experiment [2] was “inactive” in each case.

With `COc1nc(-c2ccc3c(c2)OCO3)n(-c2ccc(NC(=O)CSc3ccccc3)cc2)n1`, the Potency result in experiment [1] and in experiment [2] was “inactive” in each case.

Regarding `CS(=N)(=O)CC[C@H](N)C(=O)O` (some centres undefined), the Potency result in [1] and in [2] was “inactive” in each case.
